Hits are enriched below; roughly 5% of the tested compounds scored in any of these assays.
Vaccinia mCherry: vaccinia inhibition (mCherry reporter) | Vaccinia virus mCherry reporter infection, fluorescence | Potency, µM (doses to about 36.5 µM), actives largely listed as inhibitors | 0.63% of 310,000 active | AID 720579; calls by dose curve; tested in A549 cells; also: nearly all actives have a fitted effect of over 35% in size
LmPK inhibitor: inhibitors of Leishmania mexicana pyruvate kinase | Q27686 | purified LmPK, Kinase-Glo ATP luminescence, 1 h | Potency, µM (doses to about 57.5 µM), usual class: inhibitors | 0.37% of 290,000 active
Target sequence (Q27686 whole entry, looked up): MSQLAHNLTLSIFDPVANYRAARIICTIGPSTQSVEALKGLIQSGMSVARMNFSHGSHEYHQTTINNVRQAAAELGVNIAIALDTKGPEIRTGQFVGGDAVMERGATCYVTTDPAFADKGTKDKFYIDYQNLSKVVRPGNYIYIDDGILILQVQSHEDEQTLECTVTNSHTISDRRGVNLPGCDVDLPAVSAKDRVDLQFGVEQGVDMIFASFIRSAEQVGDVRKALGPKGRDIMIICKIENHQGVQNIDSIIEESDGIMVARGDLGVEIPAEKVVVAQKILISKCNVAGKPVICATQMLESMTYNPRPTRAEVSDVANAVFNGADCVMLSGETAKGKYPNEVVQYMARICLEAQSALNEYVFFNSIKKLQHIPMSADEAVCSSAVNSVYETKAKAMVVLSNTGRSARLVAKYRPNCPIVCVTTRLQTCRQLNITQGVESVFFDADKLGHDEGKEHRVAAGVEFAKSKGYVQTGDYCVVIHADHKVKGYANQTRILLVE
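Kinase-Glo luminescence read after 1 h RT reaction of 0.1 nM LmPK with 0.5 mM PEP and 0.1 mM ADP. Activity scaled between uninhibited and enzyme-free controls.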
TbPYK inhibitor: T. brucei pyruvate kinase inhibition; AID 624173; 0.12% of 410,000 active; Potency, µM (series often up to 76.8 µM), most hits filed as inhibitors; Q57TT1; TbPYK enzyme, Kinase-Glo Plus ATP luminescence, 45 min; also: nearly all actives have a fitted effect of over 50% in size
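Luminescence from Kinase-Glo Plus, added after a 45-minute room-temperature reaction, served as the end-point read-out. The enzyme and substrate were preincubated with compound before ADP (130 uM final) initiated turnover. Concentration-effect curves came from normalized qHTS data.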
HCMV inh: blocks human cytomegalovirus replication; 4.5% of 410,000 active; activity change, negative = inhibition, % at 57.5 µM; HFF cells, HCMV-luciferase reporter, 72 h; active compounds read low; in the data active = activity change below about -60%; inconclusive = no clear call, values can overlap the other calls; inactive = above about -39%
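Human foreskin fibroblasts infected with luciferase-reporter HCMV at MOI 1 PFU/cell, compounds at two doses. Luciferase measured 72 h post infection; normalized to buffer-only basal and Salinomycin (10uM) controls.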
Vaccinia Venus: inhibitors of vaccinia virus (Venus reporter). 0.46% of 330,000 active. AID 720580. Potency, µM (highest dose often 36.5 µM), most hits filed as inhibitors. Vaccinia virus Venus reporter expression, fluorescence; calls by dose curve; tested in A549 cells; also: nearly all actives have a fitted effect of over 30% in size
Numbers stand for hits; i = inactive; ? = inconclusive; nt = not tested or not shown. Unless noted, calls follow the shape of the dose curve; as a rule, active = well fitted curve in the direction sought with a large enough effect; inconclusive = small, poorly fitted or top-dose-only effect, or another doubt; inactive = no such curve, though single readings can be large; an effect the other way counts as inactive or inconclusive.

SMILES | Vaccinia mCherry | LmPK inhibitor | TbPYK inhibitor | HCMV inh | Vaccinia Venus
COc1ccc(CN(C)C(=O)c2cnc(C)cn2)c(OC)c1OC | nt | i | i | i | nt
CC(=O)c1c(C)[nH]c(C(=O)OCC(=O)Nc2ccc3c(c2)OCCO3)c1C | i | nt | i | i | i
Cc1ccc(S(=O)(=O)N2CCCCC2)cc1C(=O)NCCc1ccccc1 | i | i | i | i | i
CC1(C(=O)Nc2cccc(C#N)c2)CCN1C(=O)Cc1ccc(-c2ccccc2)cc1 (stereo unspecified) | i | nt | i | -61 | i
O=C(CN1C(=O)S/C(=C\c2ccccc2F)C1=O)NC1CCS(=O)(=O)C1 (stereo unspecified) | i | i | i | -61.9 | i
CC(=O)Nc1cccc(C(=O)/C=C/c2ccc(C)cc2)c1 | ? | i | i | i | ?
Cc1ccc(CN2C(=O)C(=O)c3cc(Br)cc(C)c32)cc1 | i | nt | i | -103.1 | i
O=C(CCN1C(=O)/C(=C/c2ccccc2)SC1=S)NC1CCS(=O)(=O)C1 (stereo unspecified) | i | i | i | ? | i
OC(CNCc1ccccc1)c1ccccc1 (stereo unspecified) | i | i | i | i | i
CC1CCN(S(=O)(=O)c2cc(C(=O)N3CCN(c4ncccn4)CC3)ccc2Br)CC1 | i | i | i | -64 | i
N/C(=N\OC(=O)c1cccc(Cl)c1)c1ccccn1 | i | 14.1µM | i | i | i
CC(C)(C)c1ccc(C(=O)N2CCC(c3noc(-c4ccc(S(=O)(=O)N5CCCC5)cc4)n3)CC2)cc1 | ? | nt | i | i | ?
COc1ccc(C(=O)NCC(c2ccc(N(C)C)cc2)N2CCc3ccccc32)cc1 (stereo unspecified) | i | nt | i | -71 | i
O=C(c1ccc(S(=O)(=O)N2CCCC2)cc1)N(c1ccc(F)cc1)C1C=CS(=O)(=O)C1 (stereo unspecified) | i | i | i | -69 | i
Cc1ccc(-c2n[nH]c(=O)c3ccccc23)cc1S(=O)(=O)NCC1CCCO1 (stereo unspecified) | i | i | i | i | i
NNc1ncnc2sc3c(c12)CCC3 | i | i | i | i | i
Cc1cc(C)n2nc(SCC(=O)c3cc(C)n(CC4CCCO4)c3C)nc2n1 (stereo unspecified) | i | i | i | -70.4 | i
COc1ccc(-c2ccc3[nH]c4c(c3c2)CCN2C(=O)[C@@H]([C@H](C)O)[C@@H](N(C)C(=O)Nc3cc(Cl)cc(Cl)c3)C[C@@H]42)cc1 | ? | nt | i | i | ?
O=C1c2ccccc2NC(c2ccc(-c3cccc(F)c3)o2)N1O (stereo unspecified) | nt | nt | i | i | nt
Oc1ccc(-c2onc(C(F)(F)F)c2-c2cscn2)c(O)c1 | ? | i | i | ? | i
CC(NCC(O)COCCC12CC3CC(CC(C3)C1)C2)c1ccccc1 (stereo unspecified) | nt | i | i | -98.4 | nt
COc1cc(NS(=O)(=O)c2ccc3[nH]c(=O)[nH]c3c2)cc(OC)c1 | i | i | i | i | i
COc1ccccc1-c1nc2c(c(SCC(=O)Nc3ccc(C)c(C)c3)n1)Cc1c(CO)cnc(C)c1O2 | i | nt | i | -76 | i
CC1Nc2ncnc(N3CCN(c4ccccc4)CC3)c2N(Cc2ccc(Br)cc2)C1=O (stereo unspecified) | 7.1µM | nt | i | i | ?
C=CCn1cnc2c(c1=O)c1nc3ccccc3nc1n2-c1ccc(C)cc1 | nt | i | nt | i | nt
SMILES | Vaccinia mCherry | LmPK inhibitor | TbPYK inhibitor | HCMV inh | Vaccinia Venus
Cc1ccc(Nc2c([N+](=O)[O-])cc(C(=O)N3CC(=O)Nc4ccccc43)cc2[N+](=O)[O-])c(C)c1 | nt | i | i | ? | ?
O=C1CC(c2ccc(Cl)cc2)c2cc3c(cc2N1)OCCO3 (stereo unspecified) | i | nt | i | ? | i
Cc1[nH]nc(-c2ccc(OCc3cnn(-c4ccccc4)c3)cc2O)c1Oc1ccc(F)cc1 | nt | i | i | -76 | i
COc1nc(N=C(N)N)nc2ccc(C)cc12 | nt | i | nt | -102 | nt
COc1ccc(-c2n[nH]c(=S)n2/N=C/c2cccn2C)cc1 | nt | i | 2.51µM | ? | nt
S=C(Nc1cccc2ccccc12)NN1CCCCCC1 | i | nt | i | -63 | i
COc1ccc2c3c(cccc13)C(=O)CC2 | i | i | i | -71 | i
Cc1cccc(C(=O)N2CCc3cc(-c4nc(NC(=O)CN5CCCC5)sc4C)ccc32)c1 | ? | i | i | i | i
CCC(=O)Nc1ccc(Cl)c(NC(=O)c2ccccc2OC)c1 | i | i | i | -62 | i
C=CCNc1ncnc2c1[nH]c1ccc(Cl)cc12 | ? | i | i | -97 | ?
COc1ccccc1C1CC(=O)Nc2cc3c(cc21)OCCO3 (stereo unspecified) | ? | i | i | -85 | ?
Cc1ccc(NC(=O)CCc2c(C)nc3c(-c4ccccc4)c(C)nn3c2C)c(C)c1 | i | nt | i | i | i
